Reference: PubChem BioAssay (Tox21)
Values joined by “and” are separate entries in the source; they are usually repeats but may differ in a detail not shown here. Identical values can stand only once. Records with an inconclusive call do not appear. Where a call stands in place of a potency, no number is given. Some compounds were tested as several samples or in several runs, with calls that do not always agree. Active and inactive are the calls of the source. Calls come from the whole dose curve.

assay: qHTS assay to identify small molecule agonists of the hypoxia (HIF-1) signaling pathway - cell viability counter screen (AID 1224844); conditions: HRE-bla ME-180 viability, CellTiter-Glo luminescence, 17 h; series mostly up to 76.8 µM; note: nearly all actives have a fitted effect of over 50% in size
Description: National Center for Advancing Translational Sciences [NCATS]
NIH Chemical Genomics Center [NCGC]
U.S. Environmental Protection Agency [EPA]
National Institutes of Environmental Health Sciences [NIEHS]
National Toxicology Program [NTP]
U.S. Food and Drug Administration [FDA]
Hypoxia-inducible factor-1 (HIF-1) is the major hypoxia-regulated transcription factor that controls cellular responses to low oxygen concentration. HIF-1 is composed of two subunits: hypoxia responsive HIF-1-alpha and constitutively expressed HIF-1-beta, which is also known as aryl hydrocarbon receptor nuclear translocator. During hypoxic conditions, HIF-1-alpha heterodimerizes with HIF-1-beta and translocates into the nucleus where the HIF-1 complex binds to the hypoxia-response element (HRE) and activates expression of target genes such as VEGF (vascular endothelial growth factor). The HIF-1 pathway is essential to normal growth and development, and is involved in the pathophysiology of cancer, inflammation, and ischemia.
Using a beta-lactamase reporter-gene under control of the hypoxia response element, a cell-based assay [CellSensor(TM) HRE-bla ME-180 from Life Technologies, Carlsbad, CA] was used to measure hypoxia-induced signaling. Tox21 10K library compounds were measured for their ability to induce the reporter gene activity. The cytotoxicity of the Tox21 compound library against HRE-bla ME-180 cell line was tested in parallel by measuring cell viability using CellTiter-Glo assay (Promega, Madison, WI) in the same assay wells.
Tox21 Assay Protocol Summary:
HRE-bla ME-180 cells were dispensed at 2,000 cells per well in 6 uL of assay medium containing 0.5% dialyzed FBS into black wall/clear-bottom 1536-well plates using a Multidrop Combi (Thermo Scientific, Waltham, MA) dispenser. After the assay plates were incubated at 37C and 5% CO2 for 5 hrs, 23 nL of compounds dissolved in DMSO, positive controls or DMSO only was transferred to each well of the assay plate using a Pintool station (Kalypsys, San Diego, CA). The assay plates were incubated at 37C and 5% CO2 for 17 hrs. One uL of LiveBLAzerTM B/G FRET substrate (CCF4-AM) (Life Technologies) was added to each well using a Flying Reagent Dispenser (FRD, Aurora Discovery, San Diego, CA). After 2 hr incubation at room temperature, fluorescence intensity (405 nm excitation, 460 nm and 530 nm emissions) was measured using an Envision plate reader (PerkinElmer, Shelton, CT). For cytotoxicity, 4 ul/well of CellTiter-Glo reagent was added into the assay plates using an FRD. After 30 min incubation at room temperature, the luminescence intensity was measured using a ViewLux plate reader (PerkinElmer).
Potency is the fitted concentration of half-maximal effect.

Compound | Potency
CNC(=O)CSP(=S)(OC)OC | inactive
CC1=C(C(=O)Nc2ccccc2)SCCO1 | inactive
C=CC(=O)OCC(CC)(COC(=O)C=C)COC(=O)C=C | 20 µM (active) and 12.3 µM (active)
CN(C)P(=O)(N(C)C)N(C)C | inactive
Cc1ccc(N=CN(C)C=Nc2ccc(C)cc2C)c(C)c1 | 43.8 µM (active) and 30.9 µM (active) and inactive
COP(=S)(OC)Oc1ccc(Sc2ccc(OP(=S)(OC)OC)cc2)cc1 | inactive
N#CCCCCC#N | inactive
CN(C)c1ccccc1 | inactive
O=C(O)CF | inactive
COc1ccc(C=O)cc1OC | inactive
S=c1[nH]c2ccccc2[nH]1 | inactive
CC(C)COC(=O)c1ccccc1C(=O)OCC(C)C | inactive
CCC[CH2][Sn]([Cl])([Cl])[CH2]CCC | 624 nM (active) and 977 nM (active)
N#Cc1cccnc1 | inactive
CC[n+]1c(-c2ccccc2)c2cc(N)ccc2c2ccc(N)cc21 | 21.8 µM (active) and inactive
CCOP(=S)(OCC)OP(=S)(OCC)OCC | inactive
ClCc1ccccn1 | inactive
CNC(=S)S | inactive
CC(O)CN(CC(C)O)CC(C)O (stereo not given) | inactive
CC(C)Nc1nc(Cl)nc(NC(C)C)n1 | inactive

Compound | Potency
CCNc1nc(Cl)nc(NC(C)(C)C#N)n1 | inactive
ClCC(Cl)CCl | inactive
CCN(CC)C(=O)C(C)Oc1cccc2ccccc12 (stereo not given) | inactive
ClC(Cl)(Cl)Br | inactive
COc1ccc(CO)cc1 | inactive
CCOP(=O)(O)OCC (tested in a mixture with another compound) | inactive
Cl | inactive
Nc1ncn[nH]1 | inactive
ClC(Cl)=C(Cl)C(Cl)=C(Cl)Cl | inactive
O=NN(c1ccccc1)c1ccccc1 | inactive
Oc1ccc(Cl)cc1Cc1ccccc1 | 49.6 µM (active) and inactive
CC1(C)C(C(=O)OC(C#N)c2cccc(Oc3ccccc3)c2)C1(C)C (stereo not given) | inactive
CC(C)=CC1C(C(=O)OCN2C(=O)C3=C(CCCC3)C2=O)C1(C)C (stereo not given) | inactive
C[N+](C)(C)C | inactive
COc1ccc(O)c(C(C)(C)C)c1 | inactive
CCOS(=O)(=O)OCC | inactive
CCCCOC(=O)COC(=O)c1ccccc1C(=O)OCCCC | inactive
Oc1ccc(Cl)cc1Cl | inactive
Nc1ccc2ccccc2c1 | inactive
COC(=O)Nc1nc2ccccc2[nH]1 | inactive
